From publication PMC7862700, “An all-to-all approach to the identification of sequence-specific readers for epigenetic DNA modifications on cytosine”

How the values were obtained:
Experiment in all cases: DAPPL (digital affinity profiling via proximity ligation, sequencing); 10 mM Tris-HCl pH 7.5, 50 mM NaCl, 1 mM DTT, 4% glycerol, room temperature, 30 min; GST-TFs on glutathione beads, 16-mer random dsDNA library, 0.1% formaldehyde crosslink after washing; high values mean tight binding
Settings in all cases: protein: recombinant; tags: N-terminal GST; dsDNA, one strand shown
[1] = target: T1, ELK1 (Homo sapiens, UniProt P19419 1-428)
T1 sequence: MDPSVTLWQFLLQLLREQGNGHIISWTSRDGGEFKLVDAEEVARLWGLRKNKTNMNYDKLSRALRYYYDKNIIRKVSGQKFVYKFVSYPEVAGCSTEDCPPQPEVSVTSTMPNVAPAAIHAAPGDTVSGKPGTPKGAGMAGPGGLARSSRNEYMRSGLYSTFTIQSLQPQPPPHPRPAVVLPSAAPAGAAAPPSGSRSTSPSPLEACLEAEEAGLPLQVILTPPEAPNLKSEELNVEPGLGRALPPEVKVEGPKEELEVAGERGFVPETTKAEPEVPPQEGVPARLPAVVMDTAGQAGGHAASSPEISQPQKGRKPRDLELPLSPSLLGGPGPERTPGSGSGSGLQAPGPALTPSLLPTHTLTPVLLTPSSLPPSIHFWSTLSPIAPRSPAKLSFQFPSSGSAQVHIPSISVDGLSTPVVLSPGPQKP
In short: (§1)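 Sequencing on an Illumina NextSeq500 followed washing, crosslinking with 0.1% formaldehyde, proximity ligation (BsaI/T4 ligase, 1 h, 37 °C) and PCR amplification of pools that had been incubated for 30 min at room temperature with 200 nmole of a random double-stranded 16-mer DNA library in Tris/NaCl/DTT/glycerol buffer. Each pool held DNA-barcoded human transcription factors, expressed in yeast as GST fusions and captured on glutathione beads, plus a tag-only sample. Binding signal is a hexamer's read frequency for a factor divided by its frequency in the tag-only sample.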

[2] = target: T2, GABPA (Homo sapiens, UniProt Q06546 1-454)
T2 sequence: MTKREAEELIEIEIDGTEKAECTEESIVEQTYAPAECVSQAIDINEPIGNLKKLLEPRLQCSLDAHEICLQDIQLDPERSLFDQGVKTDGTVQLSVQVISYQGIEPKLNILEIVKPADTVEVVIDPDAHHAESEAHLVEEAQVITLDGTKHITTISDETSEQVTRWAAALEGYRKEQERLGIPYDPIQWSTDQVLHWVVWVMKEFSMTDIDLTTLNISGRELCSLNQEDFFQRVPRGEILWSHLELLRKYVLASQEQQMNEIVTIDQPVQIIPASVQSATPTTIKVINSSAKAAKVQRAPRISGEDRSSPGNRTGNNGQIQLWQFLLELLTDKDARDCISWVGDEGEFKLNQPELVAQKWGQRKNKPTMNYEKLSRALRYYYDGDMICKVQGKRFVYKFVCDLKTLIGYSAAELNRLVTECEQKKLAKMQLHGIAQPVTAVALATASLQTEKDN
In short: as §1

[3] = target: ELF1 (Homo sapiens, UniProt P32519 1-619)
In short: as §1

[4] = target: T3, EHF (Homo sapiens, UniProt Q9NZC4 1-300)
T3 sequence: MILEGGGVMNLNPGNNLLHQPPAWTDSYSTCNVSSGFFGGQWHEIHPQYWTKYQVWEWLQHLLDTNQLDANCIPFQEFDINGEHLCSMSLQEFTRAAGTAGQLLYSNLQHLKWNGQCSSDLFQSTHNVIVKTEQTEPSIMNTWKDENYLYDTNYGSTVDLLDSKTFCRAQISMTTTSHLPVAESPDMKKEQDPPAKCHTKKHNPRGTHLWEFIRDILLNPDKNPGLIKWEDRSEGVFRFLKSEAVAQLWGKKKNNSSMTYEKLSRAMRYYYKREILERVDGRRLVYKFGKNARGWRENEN
In short: as §1

[5] = target: SPIB (Homo sapiens, UniProt Q01892 1-262)
In short: as §1

[6] = target: T4, FEV (Homo sapiens, UniProt Q99581 1-238)
T4 sequence: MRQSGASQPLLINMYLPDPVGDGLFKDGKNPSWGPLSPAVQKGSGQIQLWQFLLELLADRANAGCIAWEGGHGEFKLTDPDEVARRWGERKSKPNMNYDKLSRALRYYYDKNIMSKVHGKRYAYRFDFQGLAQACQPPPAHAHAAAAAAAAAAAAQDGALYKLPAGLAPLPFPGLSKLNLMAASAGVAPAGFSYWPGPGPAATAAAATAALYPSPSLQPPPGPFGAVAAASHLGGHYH
In short: as §1

[7] = target: ETV5 (Homo sapiens, UniProt P41161 1-510)
In short: as §1

[8] = target: ELF4 (Homo sapiens, UniProt Q99607 1-663)
In short: as §1

[9] = target: T5, ETV2 (Homo sapiens, UniProt O00321 1-342)
T5 sequence: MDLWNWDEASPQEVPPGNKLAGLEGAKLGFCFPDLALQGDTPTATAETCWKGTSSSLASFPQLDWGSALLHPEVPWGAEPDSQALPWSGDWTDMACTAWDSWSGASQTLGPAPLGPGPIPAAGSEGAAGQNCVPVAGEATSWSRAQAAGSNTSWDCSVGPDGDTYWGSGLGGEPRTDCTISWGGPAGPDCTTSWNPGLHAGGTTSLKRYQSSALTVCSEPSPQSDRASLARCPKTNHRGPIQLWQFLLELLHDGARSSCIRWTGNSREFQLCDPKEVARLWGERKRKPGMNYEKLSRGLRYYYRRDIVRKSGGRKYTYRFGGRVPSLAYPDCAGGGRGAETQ
In short: as §1

[10] = target: T6, ELF3 (Homo sapiens, UniProt P78545 1-371)
T6 sequence: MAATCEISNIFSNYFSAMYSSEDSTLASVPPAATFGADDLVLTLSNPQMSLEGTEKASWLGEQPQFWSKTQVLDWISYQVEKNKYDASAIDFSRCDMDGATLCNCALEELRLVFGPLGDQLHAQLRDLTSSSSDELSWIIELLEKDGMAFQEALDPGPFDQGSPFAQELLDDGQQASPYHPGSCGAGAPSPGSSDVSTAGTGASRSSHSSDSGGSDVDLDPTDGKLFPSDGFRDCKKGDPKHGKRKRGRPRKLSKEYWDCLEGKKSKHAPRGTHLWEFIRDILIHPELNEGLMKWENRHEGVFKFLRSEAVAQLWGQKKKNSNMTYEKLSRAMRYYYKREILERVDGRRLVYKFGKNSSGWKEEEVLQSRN
In short: as §1

[11] = target: ETV1 (Homo sapiens, UniProt P50549 1-477)
In short: as §1

[12] = target: T7, ERF (Homo sapiens, UniProt P50548 1-548)
T7 sequence: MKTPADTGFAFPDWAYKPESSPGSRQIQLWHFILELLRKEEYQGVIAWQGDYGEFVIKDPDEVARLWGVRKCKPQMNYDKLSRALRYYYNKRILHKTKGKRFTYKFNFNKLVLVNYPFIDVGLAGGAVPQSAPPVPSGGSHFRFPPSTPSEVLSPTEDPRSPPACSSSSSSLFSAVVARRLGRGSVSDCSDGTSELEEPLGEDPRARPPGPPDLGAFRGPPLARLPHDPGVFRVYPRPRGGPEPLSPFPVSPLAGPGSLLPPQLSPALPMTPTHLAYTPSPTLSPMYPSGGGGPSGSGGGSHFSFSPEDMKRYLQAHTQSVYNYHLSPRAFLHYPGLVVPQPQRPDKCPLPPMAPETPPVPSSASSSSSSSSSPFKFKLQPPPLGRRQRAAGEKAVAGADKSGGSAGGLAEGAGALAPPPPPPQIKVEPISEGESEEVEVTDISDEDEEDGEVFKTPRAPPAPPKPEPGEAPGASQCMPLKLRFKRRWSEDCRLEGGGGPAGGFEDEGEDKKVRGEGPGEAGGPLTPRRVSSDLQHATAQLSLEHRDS
In short: as §1

[13] = target: T8, ETS2 (Homo sapiens, UniProt P15036 1-469)
T8 sequence: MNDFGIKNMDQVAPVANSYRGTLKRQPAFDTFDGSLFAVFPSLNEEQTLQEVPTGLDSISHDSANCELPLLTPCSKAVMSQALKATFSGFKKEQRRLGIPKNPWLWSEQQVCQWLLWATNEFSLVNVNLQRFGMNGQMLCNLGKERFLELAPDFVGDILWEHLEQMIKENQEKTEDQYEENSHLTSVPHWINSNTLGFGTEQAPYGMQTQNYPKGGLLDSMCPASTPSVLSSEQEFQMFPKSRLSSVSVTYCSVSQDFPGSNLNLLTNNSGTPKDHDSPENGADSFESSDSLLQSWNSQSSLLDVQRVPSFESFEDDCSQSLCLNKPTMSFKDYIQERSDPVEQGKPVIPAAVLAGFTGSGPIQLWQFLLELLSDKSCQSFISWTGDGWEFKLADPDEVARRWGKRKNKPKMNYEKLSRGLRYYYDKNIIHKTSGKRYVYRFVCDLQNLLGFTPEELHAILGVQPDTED
In short: as §1

[14] = target: T9, SPDEF (Homo sapiens, UniProt O95238 1-335)
T9 sequence: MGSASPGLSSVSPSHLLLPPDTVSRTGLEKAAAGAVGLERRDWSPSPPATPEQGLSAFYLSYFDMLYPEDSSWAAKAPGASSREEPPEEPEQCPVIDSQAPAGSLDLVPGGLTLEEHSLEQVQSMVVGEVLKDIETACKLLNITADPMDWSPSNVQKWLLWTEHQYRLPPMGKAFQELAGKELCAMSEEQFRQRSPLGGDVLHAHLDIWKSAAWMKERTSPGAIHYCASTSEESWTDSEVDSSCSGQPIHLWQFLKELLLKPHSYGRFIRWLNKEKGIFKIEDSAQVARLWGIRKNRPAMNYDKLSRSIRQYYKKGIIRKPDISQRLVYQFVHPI
In short: as §1

[15] = target: T10, ETV3 (Homo sapiens, UniProt P41162-2 1-143)
T10 sequence: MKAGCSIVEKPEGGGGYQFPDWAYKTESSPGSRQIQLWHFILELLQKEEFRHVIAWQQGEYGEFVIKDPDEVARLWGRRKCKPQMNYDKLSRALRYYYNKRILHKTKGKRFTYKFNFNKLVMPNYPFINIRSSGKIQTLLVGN
In short: as §1

[16] = target: T11, ELK4 (Homo sapiens, UniProt P28324-2 1-405)
T11 sequence: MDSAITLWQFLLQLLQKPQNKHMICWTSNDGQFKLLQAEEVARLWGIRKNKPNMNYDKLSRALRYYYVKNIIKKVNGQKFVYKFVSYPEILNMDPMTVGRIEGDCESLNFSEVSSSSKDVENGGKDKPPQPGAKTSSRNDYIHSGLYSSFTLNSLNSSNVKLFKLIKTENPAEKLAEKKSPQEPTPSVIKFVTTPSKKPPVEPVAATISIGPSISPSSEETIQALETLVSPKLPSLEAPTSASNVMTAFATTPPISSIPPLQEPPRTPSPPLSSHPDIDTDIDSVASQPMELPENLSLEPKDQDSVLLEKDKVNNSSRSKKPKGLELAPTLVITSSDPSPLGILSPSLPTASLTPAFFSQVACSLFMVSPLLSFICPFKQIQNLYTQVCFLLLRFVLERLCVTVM
In short: as §1

[17] = target: T12, ETV3L (Homo sapiens, UniProt Q6ZN32 1-361)
T12 sequence: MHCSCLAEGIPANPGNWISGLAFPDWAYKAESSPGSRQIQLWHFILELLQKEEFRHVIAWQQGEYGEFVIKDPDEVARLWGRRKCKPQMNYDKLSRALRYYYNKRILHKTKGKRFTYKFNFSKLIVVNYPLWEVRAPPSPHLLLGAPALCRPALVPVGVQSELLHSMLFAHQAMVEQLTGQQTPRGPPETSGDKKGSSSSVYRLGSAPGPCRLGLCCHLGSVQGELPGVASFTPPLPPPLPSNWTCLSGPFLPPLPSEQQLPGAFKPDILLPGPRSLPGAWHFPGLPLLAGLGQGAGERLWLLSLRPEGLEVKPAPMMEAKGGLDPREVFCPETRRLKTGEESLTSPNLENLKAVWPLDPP
In short: as §1

[18] = target: ETV6 (Homo sapiens, UniProt P41212 1-452)
In short: as §1

Sequence of ETV5 (P41161 whole entry): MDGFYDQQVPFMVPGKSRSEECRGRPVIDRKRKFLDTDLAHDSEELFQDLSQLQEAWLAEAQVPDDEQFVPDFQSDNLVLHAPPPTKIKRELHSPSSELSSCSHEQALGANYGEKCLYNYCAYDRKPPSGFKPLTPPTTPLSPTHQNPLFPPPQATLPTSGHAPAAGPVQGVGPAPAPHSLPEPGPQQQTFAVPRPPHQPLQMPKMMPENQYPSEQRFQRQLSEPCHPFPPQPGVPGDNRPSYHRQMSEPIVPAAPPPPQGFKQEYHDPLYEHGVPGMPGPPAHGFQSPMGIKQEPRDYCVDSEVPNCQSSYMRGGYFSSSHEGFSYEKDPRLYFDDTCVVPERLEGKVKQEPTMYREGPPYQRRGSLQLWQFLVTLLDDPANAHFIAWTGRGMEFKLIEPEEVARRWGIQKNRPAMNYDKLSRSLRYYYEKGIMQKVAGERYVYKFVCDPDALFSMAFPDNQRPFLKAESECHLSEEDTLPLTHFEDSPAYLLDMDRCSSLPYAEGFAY
Sequence of ETV1 (P50549 whole entry): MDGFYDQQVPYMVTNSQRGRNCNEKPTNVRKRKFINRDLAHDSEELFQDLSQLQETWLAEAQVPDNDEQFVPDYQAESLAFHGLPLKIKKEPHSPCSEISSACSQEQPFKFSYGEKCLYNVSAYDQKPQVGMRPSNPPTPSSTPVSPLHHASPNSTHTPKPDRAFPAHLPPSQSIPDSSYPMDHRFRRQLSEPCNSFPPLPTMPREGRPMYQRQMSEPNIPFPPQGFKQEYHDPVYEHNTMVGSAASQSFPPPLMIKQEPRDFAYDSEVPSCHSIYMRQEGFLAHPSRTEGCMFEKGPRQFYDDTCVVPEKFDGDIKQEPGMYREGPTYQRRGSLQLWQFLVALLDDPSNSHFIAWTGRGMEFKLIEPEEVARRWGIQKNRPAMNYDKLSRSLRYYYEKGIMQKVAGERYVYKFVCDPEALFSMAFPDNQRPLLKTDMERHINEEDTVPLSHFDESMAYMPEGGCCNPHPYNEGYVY
Sequence of SPIB (Q01892 whole entry): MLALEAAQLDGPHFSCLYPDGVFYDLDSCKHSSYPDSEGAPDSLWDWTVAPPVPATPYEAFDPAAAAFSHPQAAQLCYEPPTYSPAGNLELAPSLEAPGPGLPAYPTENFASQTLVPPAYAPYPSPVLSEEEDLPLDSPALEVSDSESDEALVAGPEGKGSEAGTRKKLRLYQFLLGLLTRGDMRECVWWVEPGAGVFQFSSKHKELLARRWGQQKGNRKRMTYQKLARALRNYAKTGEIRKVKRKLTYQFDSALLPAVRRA
Sequence of ELF1 (P32519 whole entry): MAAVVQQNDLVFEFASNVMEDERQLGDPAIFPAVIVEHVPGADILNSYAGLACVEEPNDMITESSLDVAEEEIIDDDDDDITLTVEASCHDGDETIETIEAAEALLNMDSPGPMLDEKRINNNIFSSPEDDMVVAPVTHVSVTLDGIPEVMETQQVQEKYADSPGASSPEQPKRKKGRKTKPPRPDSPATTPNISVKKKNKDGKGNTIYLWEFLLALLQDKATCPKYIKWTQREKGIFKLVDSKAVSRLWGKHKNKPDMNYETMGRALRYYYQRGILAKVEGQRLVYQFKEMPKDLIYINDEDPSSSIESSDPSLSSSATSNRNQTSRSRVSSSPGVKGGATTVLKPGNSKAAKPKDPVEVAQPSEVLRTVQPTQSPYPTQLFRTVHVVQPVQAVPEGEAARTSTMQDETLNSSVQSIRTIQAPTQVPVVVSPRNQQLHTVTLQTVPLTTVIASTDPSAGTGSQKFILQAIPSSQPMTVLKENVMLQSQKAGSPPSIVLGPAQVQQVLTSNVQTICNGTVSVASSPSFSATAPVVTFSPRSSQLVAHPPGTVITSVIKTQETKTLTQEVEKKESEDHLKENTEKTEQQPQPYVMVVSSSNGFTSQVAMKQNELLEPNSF
Sequence of ELF4 (Q99607 whole entry): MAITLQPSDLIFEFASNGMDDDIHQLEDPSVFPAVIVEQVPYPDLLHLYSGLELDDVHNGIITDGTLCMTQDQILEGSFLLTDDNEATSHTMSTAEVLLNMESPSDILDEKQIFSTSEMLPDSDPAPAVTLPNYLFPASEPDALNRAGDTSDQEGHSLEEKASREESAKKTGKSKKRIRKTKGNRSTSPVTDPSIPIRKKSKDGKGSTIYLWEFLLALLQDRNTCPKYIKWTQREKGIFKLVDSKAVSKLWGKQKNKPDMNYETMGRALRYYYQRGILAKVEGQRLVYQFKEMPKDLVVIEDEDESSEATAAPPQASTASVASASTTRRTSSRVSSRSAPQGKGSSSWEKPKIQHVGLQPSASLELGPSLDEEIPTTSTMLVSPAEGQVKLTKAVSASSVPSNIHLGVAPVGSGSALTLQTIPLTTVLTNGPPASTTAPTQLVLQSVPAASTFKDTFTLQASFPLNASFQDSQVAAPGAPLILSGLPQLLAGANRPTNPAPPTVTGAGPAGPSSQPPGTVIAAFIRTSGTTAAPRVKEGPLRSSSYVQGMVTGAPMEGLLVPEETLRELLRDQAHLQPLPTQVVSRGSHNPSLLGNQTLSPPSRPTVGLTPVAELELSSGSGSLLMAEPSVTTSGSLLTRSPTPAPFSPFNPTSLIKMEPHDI
Sequence of ETV6 (P41212 whole entry): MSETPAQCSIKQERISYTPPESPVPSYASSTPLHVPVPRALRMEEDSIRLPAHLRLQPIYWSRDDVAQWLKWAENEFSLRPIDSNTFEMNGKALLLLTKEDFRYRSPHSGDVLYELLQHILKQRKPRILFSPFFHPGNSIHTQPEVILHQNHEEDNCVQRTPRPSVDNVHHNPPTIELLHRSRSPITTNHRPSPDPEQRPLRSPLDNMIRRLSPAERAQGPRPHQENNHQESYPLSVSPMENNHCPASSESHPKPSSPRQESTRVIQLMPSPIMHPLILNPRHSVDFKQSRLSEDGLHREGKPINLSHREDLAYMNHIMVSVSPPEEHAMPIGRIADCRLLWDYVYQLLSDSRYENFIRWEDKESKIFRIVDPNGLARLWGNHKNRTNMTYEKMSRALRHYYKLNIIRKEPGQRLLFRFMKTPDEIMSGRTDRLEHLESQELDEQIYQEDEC

Sequence | binding signal [1] | binding signal [2] | binding signal [3] | binding signal [4] | binding signal [5] | binding signal [6] | binding signal [7] | binding signal [8] | binding signal [9] | binding signal [10] | binding signal [11] | binding signal [12] | binding signal [13] | binding signal [14] | binding signal [15] | binding signal [16] | binding signal [17] | binding signal [18]
ATAGCC | 1.08 fold enrichment (6-mer frequency, TF over GST control) | 1.11 fold enrichment (6-mer frequency, TF over GST control) | 1.05 fold enrichment (6-mer frequency, TF over GST control) | 1.1 fold enrichment (6-mer frequency, TF over GST control) | 1.04 fold enrichment (6-mer frequency, TF over GST control) | 1.1 fold enrichment (6-mer frequency, TF over GST control) | 1.1 fold enrichment (6-mer frequency, TF over GST control) | 1.1 fold enrichment (6-mer frequency, TF over GST control) | 1 fold enrichment (6-mer frequency, TF over GST control) | 1.15 fold enrichment (6-mer frequency, TF over GST control) | 1.03 fold enrichment (6-mer frequency, TF over GST control) | 1.1 fold enrichment (6-mer frequency, TF over GST control) | 1.07 fold enrichment (6-mer frequency, TF over GST control) | 1.08 fold enrichment (6-mer frequency, TF over GST control) | 1.06 fold enrichment (6-mer frequency, TF over GST control) | – | – | –
CGTCCA | – | 1.04 fold enrichment (6-mer frequency, TF over GST control) | 1.05 fold enrichment (6-mer frequency, TF over GST control) | 1.02 fold enrichment (6-mer frequency, TF over GST control) | 1 fold enrichment (6-mer frequency, TF over GST control) | – | 1.02 fold enrichment (6-mer frequency, TF over GST control) | – | – | – | 1.08 fold enrichment (6-mer frequency, TF over GST control) | 1.02 fold enrichment (6-mer frequency, TF over GST control) | – | 1.07 fold enrichment (6-mer frequency, TF over GST control) | 1.03 fold enrichment (6-mer frequency, TF over GST control) | 1 fold enrichment (6-mer frequency, TF over GST control) | 1.13 fold enrichment (6-mer frequency, TF over GST control) | 1.04 fold enrichment (6-mer frequency, TF over GST control)
